A short description of assay [1]: resazurin metabolic signal in HepG2 cells – cell-based, resazurin fluorescence, 24 h, PK04 Diversity Set, profiling panel (AID 1172). Also: test concentration not given here. As to conditions: HepG2 viability, higher = more signal. A general note: Alamar Blue is a resazurin reagent that responds to reducing activity.
A short description of assay [2]: budding yeast growth changes without added modifier – OD600, strain BY4716, 24 h, basal condition, primary screen (AID 1173). As to conditions: S. cerevisiae BY4716 growth, OD600, 24 h; higher = more signal, called active from +8 up or from −8 down.
A short description of assay [3]: viability profiling in MM1S myeloma cells – cell-based, resazurin fluorescence, basal, 24 h, PK04 Diversity Set, profiling panel (AID 1174).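 Also: MM1S multiple myeloma cell line; test concentration not given here.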 As to conditions: higher = more signal, called active from +8 up or from −8 down.
Assay [4] addresses Dihydroorotate dehydrogenase (quinone), mitochondrial (Plasmodium falciparum (isolate 3D7)) (UniProt Q08210). The experiment in a line: inhibition of P. falciparum DHODH – biochemical, C-terminal His tag, absorbance 600 nm, primary screen (AID 1175).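 Also: recombinant parasite enzyme with a five histidine tag at its C terminus; test concentration not given here.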 As to conditions: PfDHODH enzyme, DCIP absorbance 600 nm; higher = more signal, called active from +8 up or from −8 down.
A short description of assay [5]: inhibition of PAO1 biofilm formation – strain PAO1, LB-PBS medium, absorbance 600 nm, primary screen (AID 1176). Also: test concentration not given here. As to conditions: P. aeruginosa PAO1 growth/biofilm, A600, 12 h; higher = more signal.
Assay [6] can be described thus: growth modulation of vineyard yeast isolate – strain RM11-1a, OD600, basal, 24 h, primary screen (AID 1177).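 Also: cultures grown under basal conditions with no added stressor; test concentration not given here.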 As to conditions: S. cerevisiae RM11-1a growth, OD600, 24 h; higher = more signal, called active from +8 up or from −8 down.
Assay [7] can be described thus: growth of efflux-deficient E. coli DRC39 – strain DRC39, OD650, 24 h, E. coli filamentation inducers, primary screen (AID 1178).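 Also: growth measured as culture turbidity by optical density at 650 nm; test concentration not given here.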 As to conditions: E. coli DRC39 acrAB, higher = more signal, called active from +8 up or from −8 down.
The nature of assay [8]: growth of efflux-deficient E. coli DRC39 – strain DRC39, OD650, 48 h, E. coli filamentation inducers, primary screen (AID 1179).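 Also: screen aims at cell division blockers that make cells filament.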 As to conditions: E. coli DRC39 delta-acrAB growth, higher = more signal, called active from +8 up or from −8 down.
Assay [9] can be described thus: viability profiling in RPMI8226 myeloma cells – cell-based, resazurin fluorescence, basal, 24 h, PK04 Diversity Set, profiling panel (AID 1180).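 Also: RPMI8826 multiple myeloma cell line at 5000 cells per well; test concentration not given here.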 As to conditions: higher = more signal.
In assay [10] the target is E3 ubiquitin-protein ligase XIAP (Homo sapiens) (UniProt P98170). The experiment in a line: small molecules binding XIAP protein – biophysical, small-molecule microarray, fluorescence 635 nm, primary screen (AID 1181).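 Also: score merges 667 nm emission and signal to noise over triplicate slides.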 As to conditions: higher = more signal.

Active and inactive are the calls of the source. Unless noted, no rule for the calls is given here.

Chain of E3 ubiquitin-protein ligase XIAP (Homo sapiens) (P98170 whole entry, looked up): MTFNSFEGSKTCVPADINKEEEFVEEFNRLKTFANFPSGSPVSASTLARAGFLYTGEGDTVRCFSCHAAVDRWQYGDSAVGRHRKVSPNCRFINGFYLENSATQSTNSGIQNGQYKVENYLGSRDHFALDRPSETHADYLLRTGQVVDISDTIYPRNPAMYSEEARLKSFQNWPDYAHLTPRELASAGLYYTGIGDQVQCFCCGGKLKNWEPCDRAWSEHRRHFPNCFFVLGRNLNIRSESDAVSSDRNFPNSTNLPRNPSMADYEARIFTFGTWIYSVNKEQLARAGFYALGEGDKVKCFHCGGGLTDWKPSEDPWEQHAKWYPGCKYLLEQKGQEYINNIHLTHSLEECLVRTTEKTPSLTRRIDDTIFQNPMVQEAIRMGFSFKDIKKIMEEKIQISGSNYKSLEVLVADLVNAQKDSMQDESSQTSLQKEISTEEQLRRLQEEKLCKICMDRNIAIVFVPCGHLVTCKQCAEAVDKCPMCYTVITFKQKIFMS
Chain of Dihydroorotate dehydrogenase (quinone), mitochondrial (Plasmodium falciparum (isolate 3D7)) (Q08210 whole entry, looked up): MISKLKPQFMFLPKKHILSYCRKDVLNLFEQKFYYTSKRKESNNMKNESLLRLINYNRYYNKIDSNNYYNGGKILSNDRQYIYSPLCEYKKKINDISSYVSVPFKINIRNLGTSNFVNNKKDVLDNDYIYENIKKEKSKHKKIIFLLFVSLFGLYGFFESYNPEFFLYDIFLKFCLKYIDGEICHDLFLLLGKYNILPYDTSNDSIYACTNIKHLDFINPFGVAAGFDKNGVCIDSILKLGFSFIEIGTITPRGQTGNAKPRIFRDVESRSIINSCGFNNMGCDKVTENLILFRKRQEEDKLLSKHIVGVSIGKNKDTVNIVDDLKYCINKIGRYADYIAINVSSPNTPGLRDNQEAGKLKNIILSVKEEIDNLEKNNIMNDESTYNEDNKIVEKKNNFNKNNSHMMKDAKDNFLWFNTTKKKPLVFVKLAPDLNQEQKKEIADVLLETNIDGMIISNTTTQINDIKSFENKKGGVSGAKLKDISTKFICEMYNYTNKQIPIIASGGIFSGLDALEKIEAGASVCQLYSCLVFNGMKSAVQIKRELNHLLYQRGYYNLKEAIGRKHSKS

On to `COCCCNC(=O)[C@@]1(Cc2ccccc2N=[N+]=[N-])N=C(c2ccc(OCCCO)cc2)O[C@H]1c1ccccc1`, for which the z-score in assay [1] was -0.0132; in assay [2] it was -0.632 (inactive); in assay [3], -0.681 (inactive); in assay [5], 0.441 (inactive); in [6], -0.115 (inactive); in assay [7], 0.987 (inactive). Moreover, the results for the z-score in [8] and in assay [9] were -0.325 (inactive) and -0.647, respectively. In addition, the composite z-score in assay [4] was 0.328 (inactive); in assay [10], 0.234.
As to `COCCOC(=O)N1C(=O)[C@@]2(c3cc(C#CCNC(N)=O)ccc31)[C@H](C(=O)N1CCc3cc(OC)c(OC)cc3C1)[C@H]1C(=O)O[C@H](c3ccccc3)[C@H](c3ccccc3)N1[C@@H]2c1ccccc1OCCO`, the z-score in assay [1] was 0.0874; in assay [2], 1.11 (inactive); in assay [3], 0.256 (inactive); in assay [5], 1.54 (inactive); in [6], 0.816 (inactive); in assay [7], 1.27 (inactive). In addition, the z-score was 1.29 (inactive) in assay [8] and 0.274 in [9]. Also, the results for the composite z-score in [4] and in assay [10] were -1.68 (inactive) and 0.0578, respectively.
In the case of `O=C1OCCC=C[C@H]2OC34C=CCN(Cn5nnc6ccccc65)C(=O)[C@H]3N(CCCCCCO)C(=O)[C@@H]4C12` (stereo not given in full), the z-score was -0.677 in assay [1]; 0.506 (inactive) in [2]; -2.51 (inactive) in assay [3]; 0.205 (inactive) in assay [5]; 0.587 (inactive) in [6]; 0.603 (inactive) in assay [7]. Also, the values for the z-score in [8] and in assay [9] were 0.703 (inactive) and -0.288, respectively. The composite z-score in assay [4] was -0.272 (inactive); in assay [10], -0.302.
For the molecule `COC(=O)[C@@]1(Cc2ccc(OC)cc2)[C@H]2c3cc(C(=O)N(C)C)n(CCO)c3C[C@H]2CN1C(=O)c1ccccc1`, the z-score in [1] was -0.822; in assay [2], 0.474 (inactive); in assay [3] it was -1.23 (inactive); in [5], 0.33 (inactive); in assay [6], -0.562 (inactive); in assay [7], -0.748 (inactive). For the same molecule, the z-score in [8] was -0.173 (inactive); in assay [9] it was -0.915. In addition, the figures for the composite z-score in [4] and in assay [10] were -0.462 (inactive) and 0.0223, respectively.
As to `O=C1c2ccccc2[C@](Cc2ccccc2I)(C(=O)NCC(F)(F)F)[C@H](c2ccc(CO)cc2)N1C1CCCCC1`, the z-score in assay [1] was -0.46; in assay [2] it was -0.754 (inactive); in assay [3], 0.247 (inactive); in assay [5] it was 0.127 (inactive); in assay [6], 0.234 (inactive); in assay [7], 0.739 (inactive). Also, the z-score is 0.743 (inactive) in assay [8] and -0.581 in assay [9]. Moreover, the composite z-score was -1.11 (inactive) in assay [4] and 0.129 in assay [10].
As for `CC(C)(C)OC(=O)CC[C@]1(C(=O)NCc2ccccc2)N=C(c2ccc(OCCCO)cc2)O[C@H]1c1ccccc1CN=[N+]=[N-]`, the z-score was -1.08 in [1]; 0.103 (inactive) in assay [2]; -1.49 (inactive) in assay [3]; 0.702 (inactive) in assay [5]; 0.53 (inactive) in [6]; 0.414 (inactive) in assay [7]. Also, the figures for the z-score in assay [8] and in assay [9] were 0.391 (inactive) and -0.551, respectively. The composite z-score was 0.281 (inactive) in [4] and 0.0942 in assay [10].
`C=CCC(OC(C)=O)[C@@H]1[C@@H](N(Cc2cccc3ccccc23)C(=O)Cc2ccc(F)cc2)c2cc(OCCCO)ccc2N1C(=O)c1ccc2ccccc2n1` (stereo not given in full): the z-score in assay [1] was -0.157; in [2], 0.0526 (inactive); in [3], 0.263 (inactive); in [5], 0.501 (inactive); in [6], -0.142 (inactive); in assay [7], -0.406 (inactive). For the same molecule, the z-score was 0.0816 (inactive) in assay [8] and 0.493 in assay [9]. The composite z-score in [4] is 0.451 (inactive); in assay [10] it was 0.357.
`Cc1cc(C)c(C(O)C2C=CC3C(=O)NC(=O)C3N2Nc2ccc(Cl)cc2Cl)c(C)c1` (stereo not given): the z-score in [1] was -2.05; in assay [2], -3.83 (inactive); in assay [3], -1.94 (inactive); in [5] it was 1.62 (inactive); in assay [6], 0.737 (inactive); in [7], -0.731 (inactive). For the same molecule, the z-score in assay [8] is -1.17 (inactive); in assay [9], -1.81. In addition, the composite z-score in assay [4] is -0.0825 (inactive); in assay [10] it was 0.0251.
As for `C=CCC(OC(C)=O)[C@@H]1[C@@H](N(Cc2cc3ccccc3o2)C(=O)Cc2ccc(F)cc2)c2cc(OCCCO)ccc2N1C(=O)c1ccc2ccccc2c1` (stereo not given in full), the z-score in assay [1] is -0.081; in assay [2], 0.615 (inactive); in assay [3], 0.514 (inactive); in assay [5], 0.35 (inactive); in assay [6], -0.41 (inactive); in assay [7], -0.698 (inactive). Further, the z-score in assay [8] is -0.649 (inactive); in assay [9], 0.304. Further, the composite z-score in assay [4] was -1.04 (inactive); in assay [10], 0.555.
Turning to `O=C1O[C@@H](c2ccccc2)[C@@H](c2ccccc2)N2[C@@H](c3ccc(OCCO)cc3)[C@]3(C(=O)Nc4ccccc43)[C@@H](C(=O)O)[C@H]12`, the z-score was -0.273 in assay [1]; -0.624 (inactive) in [2]; 0.432 (inactive) in assay [3]; 0.449 (inactive) in [5]; -0.66 (inactive) in assay [6]; 0.468 (inactive) in assay [7]. Moreover, the results for the z-score in [8] and in assay [9] were -0.513 (inactive) and 0.441, respectively. The composite z-score is -1.09 (inactive) in assay [4] and -0.0339 in assay [10].
Consider `O=C(NCCCCCNC(=O)/C(Cc1ccccc1)=N/O)OCc1ccccc1`, for which the z-score in assay [1] is 0.619; in assay [2] it was -3.54 (inactive); in [3] it was 0.63 (inactive); in assay [5] it was 0.695 (inactive); in assay [6], -1.21 (inactive); in assay [7], 1.92 (inactive). For the same molecule, the z-score in assay [8] is 1.42 (inactive); in [9] it was 1.09. Also, the composite z-score in [4] is -0.713 (inactive); in assay [10] it was -0.253.
Turning to `CCCCCCc1nc(-c2cc(C)c(OC)c(C)c2)c(C)c2c1[Si](C(C)C)(C(C)C)OC2`, the z-score in assay [1] was -0.52; in assay [2], -0.214 (inactive); in assay [3] it was 0.899 (inactive); in assay [5], 0.374 (inactive); in assay [6] it was -0.199 (inactive); in assay [7], 0.326 (inactive). Besides, the z-score in assay [8] was -0.461 (inactive); in assay [9] it was 0.736. Also, the values for the composite z-score in assay [4] and in assay [10] were -2.86 (inactive) and -0.0994, respectively.

(Values after PubChem BioAssay.)
